VDR inh – inhibitors of human vitamin D receptor. P11473. VDR-SRC2-3 peptide fluorescence polarization, 2 h. Potency, µM, inactives show max response, negative = inhibition, most hits filed as inhibitors. 400,000 tested, 0.93% active
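Two reagent solutions held at 4 deg C in the dark were dispensed, compounds pinned at 23 nl, and the mixture incubated 2 h at room temperature. Read-out: fluorescence polarization of VDR–SRC2-3 peptide binding.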
ALOX12 inh – inhibitors of human 12S-lipoxygenase ALOX12 | P18054 | purified 12hLO, xylenol orange hydroperoxide absorbance | Potency, µM (series often up to 108 µM), inactives show at the highest dose activity change, negative = inhibition, hits mostly inhibitors | 580,000 tested, 1.1% active | AID 1671190
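Hydroperoxide product was detected by ferrous iron/xylenol orange as the 573 to 405 nm absorbance ratio. Arachidonic acid at 40 uM (final) was turned over for 30 min at room temperature by 150 nM human 12hLO, pH 7.0 Hepes buffer, after 15 min compound preincubation.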
PLK1 PBD inh – blocks phosphopeptide binding to human PLK1 polo-box domain; 360,000 tested, 2.8% active; AID 720504; Potency, µM, for the others: max response, negative = inhibition, hits mostly inhibitors; Plk1 PBD binding of FITC phosphopeptide, fluorescence polarization; P53350; also: series mostly up to about 57 µM; nearly all actives have a fitted effect of over 65% in size
Target sequence (P53350 whole entry, looked up, the tested form may be a part): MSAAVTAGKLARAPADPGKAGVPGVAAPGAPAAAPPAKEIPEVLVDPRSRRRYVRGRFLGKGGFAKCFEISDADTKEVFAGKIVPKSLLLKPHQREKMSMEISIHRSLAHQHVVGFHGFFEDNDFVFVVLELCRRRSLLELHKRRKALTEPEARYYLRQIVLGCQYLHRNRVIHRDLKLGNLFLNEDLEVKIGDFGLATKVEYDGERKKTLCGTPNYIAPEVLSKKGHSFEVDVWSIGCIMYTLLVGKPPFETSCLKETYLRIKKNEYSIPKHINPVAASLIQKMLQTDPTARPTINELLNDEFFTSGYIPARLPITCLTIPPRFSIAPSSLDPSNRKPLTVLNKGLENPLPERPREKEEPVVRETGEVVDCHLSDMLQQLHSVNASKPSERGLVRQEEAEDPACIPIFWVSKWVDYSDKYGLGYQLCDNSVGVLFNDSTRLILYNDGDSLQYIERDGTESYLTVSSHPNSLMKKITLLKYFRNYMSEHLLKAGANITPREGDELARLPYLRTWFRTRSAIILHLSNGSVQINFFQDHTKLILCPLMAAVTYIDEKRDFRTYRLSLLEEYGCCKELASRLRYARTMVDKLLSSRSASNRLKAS
GCN5L2 inh – inhibitors of human GCN5L2 histone acetyltransferase. Q92830. GCN5L2 HAT assay, ThioGlo1 CoA-SH fluorescence. Potency, µM (top dose mostly 58.9 µM), for the others: at the top dose activity change, negative = inhibition, usual class: inhibitors. 390,000 tested, 0.21% active. AID 504327
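Titration-based screen in which CoA formation is detected via maleimide probe ThioGlo1 (50uM) turning fluorescent on thiol reaction; substrates H3(1-25) 75uM and acetyl-CoA 70uM, GCN5L2 20nM, 20 min incubation at room temperature.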
* hit, by the source's call; [ ] = remark or other dose. Only some compounds are listed: those with a hit (about 3% of all), similar ones and a draw of the others. Calls follow the shape of the dose curve; as a rule, active = well fitted curve in the direction sought with a large enough effect; inconclusive = small, poorly fitted or top-dose-only effect, or another doubt; inactive = no such curve, though single readings can be large; an effect the other way counts as inactive or inconclusive. % is scaled to controls: 0 for no effect and ±100 for the full control effect; potency is read from the fitted curve at half-maximal effect.

`Cc1cc2c(cc1C)N(C(=O)CCl)CCN2C(=O)CCl` gave VDR inh inconclusive, ALOX12 inh 8.91µM* and PLK1 PBD inh inconclusive.
For O=C(CCCN1C(=O)/C(=C\c2ccccc2)SC1=S)Nc1ccc(O)cc1C(=O)O the results were VDR inh -22.4%, ALOX12 inh inconclusive, PLK1 PBD inh -16.2% and GCN5L2 inh -4.3%.
`CC(=O)c1cnc2nc(SCc3ccc(C)cc3)nn2c1C` gave VDR inh inconclusive, ALOX12 inh -5.3%, PLK1 PBD inh 23.8µM* and GCN5L2 inh -3.8%.
For Cc1ccc(NC(=O)CCC(=O)NNC(=O)Cc2ccccc2)cc1C the results were VDR inh 4.3%, ALOX12 inh 23.5%, PLK1 PBD inh -6.1% and GCN5L2 inh -29.9%.
`CCc1ccc2c(CN3CCc4cc(OC)c(OC)cc4C3)cc(=O)oc2c1` gave VDR inh -15.6%, ALOX12 inh inconclusive, PLK1 PBD inh 4.5% and GCN5L2 inh -2.7%.
Screening CC(C)(C)c1ccc(S(=O)(=O)NCC(=O)Nc2sc3c(c2C(N)=O)CCCC3)cc1 returned VDR inh -6.7%, ALOX12 inh 16.4%, PLK1 PBD inh 26.7µM* and GCN5L2 inh -1.3%.
For COc1cccc(CNC(=O)Cn2ccc3cc(S(=O)(=O)N4CCC(C)CC4)ccc32)c1 the results were VDR inh inconclusive, ALOX12 inh -27.9%, PLK1 PBD inh 9.47µM* and GCN5L2 inh -7.1%.
For Cc1ccc(C(=O)NNC(=O)COC(=O)c2ccccc2SCc2ccc(C#N)cc2)cc1 the results were ALOX12 inh 32.0%.
Screening Cc1nc2c(OCC(=O)c3ccccc3)cccn2c(=O)c1-c1cc(C)n(-c2ccc(Cl)cc2)n1 returned ALOX12 inh 3.0%.
`C=CCNC(=O)[C@@H]1Cc2cn(Cc3nccn3C)c3cccc(c23)[C@H](CC(C)C)N1` gave ALOX12 inh 103.6%[176 µM].
`Nc1ccc(N2CCCCC2)c2nonc12` gave VDR inh 20µM*, ALOX12 inh inconclusive, PLK1 PBD inh -28.0% and GCN5L2 inh -3.9%.
For O=S1c2ccccc2Nc2ccccc21 the results were VDR inh inconclusive, ALOX12 inh -12.4%, PLK1 PBD inh -1.0% and GCN5L2 inh -9.1%.
Screening O=C(Nc1ccc2c(c1)OCCO2)c1cc2cc(Br)ccc2[nH]1 returned ALOX12 inh 14.1µM*.
For CCOC(=O)C1=C(CC)Nc2ccccc2N/C1=N\S(=O)(=O)c1ccc2ccccc2c1 the results were VDR inh 32.2%, ALOX12 inh 2.9%, PLK1 PBD inh -13.9% and GCN5L2 inh -0.5%.
`Cc1ccc(-c2cc(NC(=O)CCl)n(-c3ccccc3)n2)cc1` gave VDR inh inconclusive, ALOX12 inh inconclusive, PLK1 PBD inh 26.7µM* and GCN5L2 inh -3.0%.
Screening Cc1oc2cc(OCC(=O)OC(C)C)ccc2c(=O)c1-c1ccc(Cl)cc1 returned ALOX12 inh 6.2%.
For CCOC(=O)C1=C(C)OC(=Cc2ccccc2)C1=O the results were ALOX12 inh -23.7% and PLK1 PBD inh -18.5%.
Screening COc1ccc(C(=O)NNC(=S)NC(=O)c2ccc(F)cc2)cc1Br returned VDR inh -4.5%, ALOX12 inh inconclusive and PLK1 PBD inh -13.3%.
`O=c1n(-c2ccc(Cl)cc2)nc2n1CCN(Cc1cccc3ccccc13)C2` gave ALOX12 inh 11.3%[6.33 µM].
`CCS(=O)(=O)c1nc(-c2ccc(Cl)cc2)cc(C(F)(F)F)n1` gave ALOX12 inh 4.1%.
Screening COc1cc2c(cc1NC(=O)c1cncc(Br)c1)oc1ccccc12 returned VDR inh -9.6%, ALOX12 inh 0.0%, PLK1 PBD inh 26.7µM* and GCN5L2 inh -5.1%.
For COC(=O)c1ccc2nc(-c3ccc(F)cc3)c(Cc3ccsc3)n2c1 the results were ALOX12 inh 7.08µM* and PLK1 PBD inh -2.4%.
For CN1CCN(CC(=O)c2cc(C(C)(C)C)c(O)c(C(C)(C)C)c2)CC1 the results were VDR inh 70.8µM*, ALOX12 inh inconclusive, PLK1 PBD inh -25.2% and GCN5L2 inh 0.2%.
Screening O=C(/C=C/Nc1ccc(OCc2ccccc2)cc1)c1ccc(Br)cc1 returned ALOX12 inh -17.3%.
`COc1ccc(CNC(=O)CN2C(=O)COc3ccc(S(=O)(=O)N4CCC(C)CC4)cc32)cc1` gave VDR inh -8.1%, ALOX12 inh -5.8%, PLK1 PBD inh 29.9µM* and GCN5L2 inh -5.8%.
For CSc1nc(=S)c2[nH]c(=S)[nH]c2[nH]1 the results were VDR inh inconclusive, ALOX12 inh 0.0%, PLK1 PBD inh 2.67µM* and GCN5L2 inh 3.16µM*.
`Cc1cc(OC(=O)c2cccs2)cc(OC(=O)c2cccs2)c1` gave ALOX12 inh 6.4%.
For C=CCN(CC=C)C(=S)NC(=O)/C=C/c1ccccc1 the results were VDR inh 20µM*, ALOX12 inh 23.5%, PLK1 PBD inh 15µM* and GCN5L2 inh 1.3%.
`O=C1NN(c2ccccc2)C(=O)/C1=C/c1ccc(-c2ccc(Cl)c(C(=O)O)c2)o1` gave VDR inh inconclusive, ALOX12 inh inconclusive, PLK1 PBD inh inconclusive and GCN5L2 inh -26.3%.
For O=C(CCCN1C(=O)/C(=C/c2ccco2)SC1=S)Nc1ccccc1C(=O)O the results were VDR inh -1.5%, ALOX12 inh 31.6µM*, PLK1 PBD inh inconclusive and GCN5L2 inh -24.9%.
`O=C(Nc1ccccc1)c1ccc2snnc2c1` gave VDR inh inconclusive, ALOX12 inh -4.0%, PLK1 PBD inh 26.7µM* and GCN5L2 inh -1.2%.
For CN(CCCNc1ccccc1)c1nc(-c2ccncc2)nc2ccccc12 the results were ALOX12 inh -3.2%.
`COc1ccccc1NC(=S)Nc1ccccn1` gave VDR inh -13.8%, ALOX12 inh 39.8µM*, PLK1 PBD inh -5.2% and GCN5L2 inh 6.1%.
Cc1sc2nc(SCC(=O)Nc3cccc(S(N)(=O)=O)c3)[nH]c(=O)c2c1C was read as VDR inh -25.0%, ALOX12 inh inconclusive, PLK1 PBD inh 23.8µM* and GCN5L2 inh -9.0%.
CNS(=O)(=O)c1cccc(C(=O)OCC(=O)c2ccc3c(c2)OCCO3)c1 was read as VDR inh -6.2%, ALOX12 inh -21.8%, PLK1 PBD inh -24.0% and GCN5L2 inh -6.6%.
Screening O=C(NCCCc1ccncc1)C1CCC(=O)N(Cc2cccc(F)c2)C1 (stereo not drawn) returned VDR inh inconclusive, ALOX12 inh -14.5%, PLK1 PBD inh 29.9µM* and GCN5L2 inh -1.4%.
`O=C(NC1CCN(Cc2ccccc2)CC1)c1cc2cc(Cl)ccc2[nH]1` gave ALOX12 inh -64.7%.
Screening CNC(=O)C(C)n1nc(-c2cc(C)ccc2C)c2ccccc2c1=O (stereo not drawn) returned ALOX12 inh 4.7%.

High-throughput results: PubChem BioAssay, National Center for Advancing Translational Sciences (NCATS)
